Screening results from PubChem.
This is a sample that favours compounds with a hit; in the whole collection about 3.8% have one here.
aDG glyco up: alpha-DG glycosylation activation. Pro5-aDG cells, alpha-DG glycosylation AlphaScreen (IIH6); 0% Pro5, 100% B10-LARGE cell signal. activation, % at 10 µM. 360,000 compounds, 0.22% hits;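 active = activation of at least 8% versus controls, or a plate z-score of at least 8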;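 note: Pro5 are CHO cells carrying HIG-tagged alpha-DG that lacks glycosylation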
MPTP inh: inhibitors of mitochondrial permeability transition pore; isolated mouse mitochondria, Ca2+ swelling absorbance, 30 min; inhibition, % at 10 µM; 360,000 compounds, 1.4% hits;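 active = inhibition of 50% or more, scaled per plate between neutral and stimulator controls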
FAS TE block: blocks the thioesterase domain of human fatty acid synthase | 360,000 compounds, 0.67% hits | recombinant FAS-TE, OMFH fluorogenic substrate, fluorescence endpoint | P49327 | inhibition, % at 15 µM;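 active = compounds whose normalised, plate-corrected inhibition of enzyme fluorescence in the single-dose primary screen is 50% or more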
H9c2 protect: myocardial damage modulation in H9c2 cells | 360,000 compounds, 0.63% hits | protection from H2O2 cell death, % at 20 µM | H9c2 cardiomyocytes, H2O2 injury protection, ATPLite, 2 h | AID 588492;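 active = compounds giving at least 50% protection of heart cells from peroxide-induced death in the single-dose screen, raw or plate-pattern-corrected value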
Yeast superoxide: yeast age-related superoxide inhibition as caloric restriction mimetic. S. cerevisiae aged cells, superoxide DHE fluorescence; stronger effect = lower value. superoxide response (% of plate mean), % at 10 µM. 330,000 compounds, 0.18% hits;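 active = superoxide response under a set limit, about three screen SD below normal, cut at about 65% in these data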;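 note: yeast aged for seven days with compound at 30 °C before DHE staining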
SUMO Mot1 rescue: inhibitors of SUMOylation pathway: yeast Mot1-301 growth rescue. S. cerevisiae Mot1-301 growth rescue, ATP luminescence, 38.5C; percent above DMSO median, 100 means doubled. 320,000 compounds, 1% hits. growth rescue, % at 18.8 µM;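 active = every valid replicate shows activation above 250% relative to neutral control wells; inactive = the rest, any valid replicate at or below 250%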
aDG conf: confirmation of alpha dystroglycan glycosylation activators. shares compounds with aDG glyco up. Pro5-aDG cells, alpha-DG glycosylation, IIH6 AlphaLISA; scaled to LARGE-overexpressing B10 cells as 100%. activation, % at 10 µM (by protocol). 600 compounds, 17% hits. AID 651671;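 active = activation of at least 7% in one or more replicates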;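 note: cells exposed to compound for two days before detection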
Large screens that a line does not name were inactive (follow-up assays come after a bar, where shown).

O=C(NCc1cccnc1)NC1(c2ccccc2)CC1	aDG glyco up 10 | aDG conf inactive
C[C@]12C(=O)N(c3ccccc3)C(=O)N1[C@@H]1c3ccccc3OC[C@@H]1[C@H]2c1ccccc1	none
CC(=O)c1c(C)[nH]c(C(=O)OCc2ccc(Br)cc2)c1C	aDG glyco up 9.0 | aDG conf inactive
Cc1onc(-c2ccccc2)c1CNS(=O)(=O)c1ccccc1[N+](=O)[O-]	aDG glyco up 2.6 | aDG conf inactive
Cc1ccc(F)c(N=Cc2c(O)c3ccccc3oc2=O)c1	none
C/C(=N\Nc1ccccc1C)c1cccnc1	none
Cc1ccc(CNC(=O)CN(C(=O)C2(C)CC(=O)N=C3C=CC=CN32)c2cccc(C)c2C)cc1 (stereo not given)	aDG glyco up 2.6 | aDG conf inactive
C[C@H]1CN([C@@H](C)CO)S(=O)(=O)c2ccc(Br)cc2O[C@H]1CN(C)C(=O)CN(C)C	aDG glyco up 10 (no result: Yeast superoxide, SUMO Mot1 rescue) | aDG conf inactive
C#Cc1cccc(NC(=O)CSc2nnc(-c3ccc(C(F)(F)F)cn3)o2)c1	aDG glyco up 3.5 | aDG conf inactive
O=C(COC(=O)c1cccnc1Cl)Nc1ccc(N2CCOCC2)cc1	none (no result: Yeast superoxide, SUMO Mot1 rescue)
COc1ccc(-n2c(=O)c3ccccc3n(Cc3ccccc3F)c2=O)cc1OC	aDG glyco up 1.8 | aDG conf inactive
Cc1cc(NC(=O)CSc2c3c(nc4ccccc24)CCC3)no1	aDG glyco up 8.2 | aDG conf inactive
COc1cc(/C=C(\C(=O)O)c2ccc(S(=O)(=O)N3CCCC3)s2)ccc1OCCC(C)C	none (no result: Yeast superoxide, SUMO Mot1 rescue)
Cc1ccc(S(=O)(=O)N2CCOCC2)cc1NC(=O)COC(=O)COc1ccccc1[N+](=O)[O-]	none
Cc1cccc(NC(=O)C(=O)NNC(=O)c2ccc(C(C)(C)C)cc2)c1	none
CC/C(=N\NC(=O)C1CCCC1)c1ccc(Br)cc1	aDG glyco up 8.8 | aDG conf inactive
O=C(/C=C/c1ccc(Cl)cc1)NCCSc1ccccc1	none
COc1ccc(CC(=O)Nc2ccc(F)c(F)c2F)cc1S(=O)(=O)N1CCOCC1	none
O=C1C(c2ccccc2)C2C=CC(C2)N1O (stereo not given)	none (no result: Yeast superoxide, SUMO Mot1 rescue)
COc1ccccc1C(=O)COC(=O)C1(C)CC1(Cl)Cl (stereo not given)	none
COc1ccc(-n2cc(CN[C@H]3CCCCNC3=O)c(-c3cccc(F)c3)n2)cc1	none
COc1ccc(CNC(=O)O[C@H]2C[C@@H]3C(=O)N(c4ccccc4)C(=O)[C@@H]3[C@@H]3CN(S(=O)(=O)c4ccc(C)cc4)C[C@]23O)cc1OC	none (no result: Yeast superoxide, SUMO Mot1 rescue)
O=C(Nc1ccccc1F)c1ccc([N+](=O)[O-])s1	aDG glyco up 16 | aDG conf 3.7
COc1ccc(NC(C)C(=O)N/N=C/c2ccc([N+](=O)[O-])s2)cc1 (stereo not given)	aDG glyco up 9.7 | aDG conf inactive
CN(CC(=O)Nc1ccccc1C(=O)NC1CC1)Cc1ccco1	aDG glyco up 4.2 | aDG conf inactive
COc1cc(NC(=O)CNC(=O)Cn2c(C)cc3ccccc3c2=O)cc(OC)c1OC	aDG glyco up 3.3 | aDG conf inactive
CNc1cncc(-c2ccc(OC)cc2)n1	none (no result: Yeast superoxide, SUMO Mot1 rescue)
COc1ccccc1C(=O)Nc1ccnn1C1CCN(C2CCCCC2)CC1	none (no result: Yeast superoxide, SUMO Mot1 rescue)
O=C(CNC(=O)c1cccc(F)c1)N/N=C/c1ccc([N+](=O)[O-])s1	aDG glyco up 11 | aDG conf inactive
COc1ccccc1OCCNC(=O)CN(c1cccc(C)c1)S(=O)(=O)c1ccccc1	none
CC(=O)c1ccc(NC(=O)C2CCCC2)cc1	aDG glyco up 2.1 | aDG conf inactive
N/C(=N\OC(=O)Nc1ccccc1)c1ncc([N+](=O)[O-])s1	aDG glyco up 2.8 | aDG conf 3.3
CCOc1ccc(CCNC(=O)Cc2ccc(NC3=NC4CS(=O)(=O)CC4S3)cc2)cc1OCC (stereo not given)	none
O=C(NCc1ccc2c(c1)OCO2)c1cccc(C(=O)NCc2ccc3c(c2)OCO3)c1	none
COc1ccc(N2CCN(c3ccc(C(N)=O)cc3[N+](=O)[O-])CC2)cc1	none
CCC(C)NC(=O)Cn1ccc2cc(S(=O)(=O)N3CCCCCC3)ccc21 (stereo not given)	none
Clc1ccc(-c2nc3c4ccccc4ccn3c2CC2CCCCC2)cc1	aDG glyco up 22 (no result: H9c2 protect, Yeast superoxide, SUMO Mot1 rescue) | aDG conf inactive
O=c1oc2cc(OCc3c(F)cccc3Cl)ccc2cc1-c1ccccn1	none
CCN(CC)CCn1c(=N)n(CC(=O)c2ccc(C)cc2)c2ccccc21	aDG glyco up 3.8 | aDG conf 11
COc1cccc(C(=O)NCCS(=O)(=O)N2CCN(c3ccccc3)CC2)c1OC	none (no result: Yeast superoxide, SUMO Mot1 rescue)
COc1cccc(S(=O)(=O)NCC(=O)N2CCCC2)c1	none
Cc1ccccc1OCC(=O)N/N=C/c1ccc([N+](=O)[O-])o1	aDG glyco up 7.9 | aDG conf inactive
Oc1cccc(C=NCc2ccccc2)c1	aDG glyco up 51 | aDG conf inactive
O=C(OCc1ccccc1)N1CCC2CC1c1cc(N3CCCCC3)ccc12 (stereo not given)	aDG glyco up 5.9 (no result: Yeast superoxide, SUMO Mot1 rescue) | aDG conf inactive
CC(=O)Nc1ccc(NC(=O)C(C)Oc2ccc(Cl)cc2Cl)cc1 (stereo not given)	none
CC[C@]12c3[nH]c4ccc(Cl)cc4c3CCN1C(=O)[C@@H](CC(=O)NCCc1ccccn1)C[C@@H]2C(=O)N1CCN(C(=O)C2CC2)CC1	aDG glyco up 7.9 (no result: SUMO Mot1 rescue) | aDG conf inactive
O=C(CSc1nnc(NC(=O)c2ccco2)s1)Nc1ccccc1Br	aDG glyco up 2.2 | aDG conf inactive
O=C(/C=C/c1ccc(Cl)c(Cl)c1)Nc1cccnc1	aDG glyco up 3.1 | aDG conf inactive
O=C(c1cc(COc2ccc3ncccc3c2)on1)N1CCC[C@H]1CO	aDG glyco up 5.5 | aDG conf inactive
CC(=O)c1c(COC(=O)c2ccc(C)cc2)nc2ccccc2[n+]1[O-]	aDG glyco up 2.8 | aDG conf inactive
COc1ccc(-c2[nH]ncc2CNCc2cc(C)n(C)n2)c(F)c1	none
O=C(NC(=S)NCCO)c1sc2ccccc2c1Cl	none
